# Reference: the supplement of paper PMC8728848
# Only a selection was taken, and the strongest signals are over-represented in it overall.
# Tests used:
# Assay in all cases: glycan array binding signal (z-score within array); higher = stronger binding
# Details in all cases: glycan notation: IUPAC condensed, linker removed
# Fuc(a1-2)Gal(b1-3)GlcNAc = target: Fuc(a1-2)Gal(b1-3)GlcNAc
# In short: (§1)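 The Consortium for Functional Glycomics database supplied 3228 glycan arrays, of which those lacking an available protein sequence were dropped. The binding signal, a within-array Z-score, was averaged across arrays of the same protein sequence and across linkers. Negative scores can be read as non-binding.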
# [1] = target: Fuc(a1-2)Gal(b1-3)GlcNAc(b1-3)Gal(b1-4)Glc
# In short: as §1
# Fuc(a1-2)Gal(b1-4)Glc = target: Fuc(a1-2)Gal(b1-4)Glc
# In short: as §1
# [2] = target: Fuc(a1-2)Gal(b1-4)GlcNAc(b1-2)Man(a1-3)[Fuc(a1-2)Gal(b1-4)GlcNAc(b1-2)Man(a1-6)]Man(b1-4)GlcNAc(b1-4)[Fuc(a1-6)]GlcNAc
# In short: as §1
# [3] = target: Fuc(a1-2)Gal(b1-4)GlcNAc(b1-2)[Fuc(a1-2)Gal(b1-4)GlcNAc(b1-4)]Man(a1-3)[Fuc(a1-2)Gal(b1-4)GlcNAc(b1-2)Man(a1-6)]Man(b1-4)GlcNAc(b1-4)GlcNAc
# In short: as §1
# [4] = target: Fuc(a1-2)Gal(b1-4)GlcNAc(b1-3)[Fuc(a1-3)[Gal(b1-4)]GlcNAc(b1-6)]Gal(b1-4)Glc
# In short: as §1
# [5] = target: Fuc(a1-2)Gal(b1-4)[Fuc(a1-3)]GlcNAc(b1-2)Man(a1-3)[Fuc(a1-2)Gal(b1-4)[Fuc(a1-3)]GlcNAc(b1-2)Man(a1-6)]Man(b1-4)GlcNAc(b1-4)[Fuc(a1-6)]GlcNAc
# In short: as §1
# [6] = target: Fuc(a1-2)[Gal(a1-3)]Gal(b1-3)GlcNAc(b1-3)GalNAc
# In short: as §1
# [7] = target: Fuc(a1-2)[Gal(a1-3)]Gal(b1-4)[Fuc(a1-3)]GlcNAc
# In short: as §1
# [8] = target: Fuc(a1-2)[GalNAc(a1-4)]Gal(b1-4)GlcNAc
# In short: as §1
# [9] = target: Fuc(a1-3)[Gal(b1-4)]GlcNAc(b1-2)Man(a1-3)[Fuc(a1-3)[Gal(b1-4)]GlcNAc(b1-2)Man(a1-6)]Man(b1-4)GlcNAc(b1-4)GlcNAc
# In short: as §1
# [10] = target: Fuc(a1-3)[Gal(b1-4)]GlcNAc(b1-3)GalNAc
# In short: as §1
# [11] = target: Fuc(a1-3)[Gal3S(b1-4)]GlcNAc6S
# In short: as §1
# [12] = target: Gal(a1-3)Gal(b1-3)GlcNAc(b1-2)Man
# In short: as §1
# [13] = target: Gal(a1-3)Gal(b1-4)GlcNAc(b1-3)GalNAc
# In short: as §1
# [14] = target: Gal(a1-3)[Gal(a1-4)]Gal(b1-4)GlcNAc
# In short: as §1
# [15] = target: Gal(a1-4)Gal(b1-4)GlcNAc(b1-2)Man(a1-3)[Gal(a1-4)Gal(b1-4)GlcNAc(b1-2)Man(a1-6)]Man(b1-4)GlcNAc(b1-4)GlcNAc
# In short: as §1
# Gal(b1-3)Gal(b1-4)GlcNAc = target: Gal(b1-3)Gal(b1-4)GlcNAc
# In short: as §1
# [16] = target: Gal(b1-3)GlcNAc(b1-2)Man(a1-3)[Gal(b1-3)GlcNAc(b1-2)Man(a1-6)]Man(b1-4)GlcNAc(b1-4)GlcNAc
# In short: as §1
# [17] = target: Gal(b1-3)[Fuc(a1-4)]GlcNAc(b1-3)Gal(b1-4)[Fuc(a1-3)]GlcNAc
# In short: as §1
# [18] = target: Gal(b1-4)GalNAc(b1-3)[Fuc(a1-2)]Gal(b1-4)GlcNAc
# In short: as §1
# [19] = target: Gal(b1-4)GlcNAc(b1-2)[Gal(b1-4)GlcNAc(b1-6)]Man(a1-6)[GlcNAc(b1-4)][Gal(b1-4)GlcNAc(b1-2)[Gal(b1-4)GlcNAc(b1-4)]Man(a1-3)]Man(b1-4)GlcNAc(b1-4)[Fuc(a1-6)]GlcNAc
# In short: as §1
# [20] = target: Gal(b1-4)GlcNAc(b1-3)Gal(b1-4)GlcNAc(b1-3)Gal(b1-4)GlcNAc(b1-3)Gal(b1-4)GlcNAc(b1-3)Gal(b1-4)GlcNAc(b1-3)Gal(b1-4)GlcNAc(b1-2)Man(a1-3)[Gal(b1-4)GlcNAc(b1-3)Gal(b1-4)GlcNAc(b1-3)Gal(b1-4)GlcNAc(b1-3)Gal(b1-4)GlcNAc(b1-3)Gal(b1-4)GlcNAc(b1-3)Gal(b1-4)GlcNAc(b1-2)Man(a1-6)]Man(b1-4)GlcNAc(b1-4)GlcNAc
# In short: as §1
# [21] = target: Gal3S(b1-4)[Fuc(a1-3)]Glc6S
# In short: as §1
# Gal3S6S(b1-4)GlcNAc6S = target: Gal3S6S(b1-4)GlcNAc6S
# In short: as §1
# Gal6S(b1-3)GlcNAc = target: Gal6S(b1-3)GlcNAc
# In short: as §1
# GalNAc(b1-3)GalNAc = target: GalNAc(b1-3)GalNAc
# In short: as §1
binder,measurement,setting,value
PX9937D-bvu-500-26-500 (Bacteroides vulgatus) (protein) DPVSDITDLNYWKTPEQFDSFVFGLHSRFRSHSWNMFLLGEARSDVFGGIPFGGEATQGMERFPYNTLNAENPGISGFGDLYQNINQMNLFISRTLHTDVLTESARNYYLGQVYGLRAYYMYQLYRSWGDVVFTEEPSLGFEVGKLAKAATPAAEIFEQVKKDIESSLSYFGSDYTIKEKKSLWSKAATLMLKADVYLWSAHRDGGEGDARTAKNALVDIQNNISRSNLDLMDTYQGVFAYDNKGNKEIIFTIHNELFEYNLWNGNNDLFPQADYLGKFYNADGTLINTSVENNFGIMRLMVKLENFKKFLPGDTRRDVTLKDVYNKVENGKLELVGVYPHKYWGVMNGSTRVRCDDYPIYRYSDLLLMLAEAKVLLGEDPATEINRVRRRAFGDAYDASTVGFPNQEVDKRPADAVLQERLFEFMLEGKRWYDLRRFGDSYVLDYTPAEPARLLWPINQGALTNNPLLKQTVGY,glycan array binding signal (z-score),Fuc(a1-2)Gal(b1-3)GlcNAc,-0.32
same,glycan array binding signal (z-score),[1],-0.541
same,glycan array binding signal (z-score),Fuc(a1-2)Gal(b1-4)Glc,-0.401
same,glycan array binding signal (z-score),[2],2.63
same,glycan array binding signal (z-score),[3],0.277
same,glycan array binding signal (z-score),[4],-0.243
same,glycan array binding signal (z-score),[5],5.16
same,glycan array binding signal (z-score),[6],-0.226
same,glycan array binding signal (z-score),[7],-0.096
same,glycan array binding signal (z-score),[8],1.69
same,glycan array binding signal (z-score),[9],6.27
same,glycan array binding signal (z-score),[10],-0.063
same,glycan array binding signal (z-score),[11],0.002
same,glycan array binding signal (z-score),[12],4.49
same,glycan array binding signal (z-score),[13],-0.404
same,glycan array binding signal (z-score),[14],2.38
same,glycan array binding signal (z-score),[15],9.96
same,glycan array binding signal (z-score),Gal(b1-3)Gal(b1-4)GlcNAc,-0.412
same,glycan array binding signal (z-score),[16],4.38
same,glycan array binding signal (z-score),[17],-0.383
same,glycan array binding signal (z-score),[18],-0.3
same,glycan array binding signal (z-score),[19],5.5
same,glycan array binding signal (z-score),[20],2.58
same,glycan array binding signal (z-score),[21],0.78
same,glycan array binding signal (z-score),Gal3S6S(b1-4)GlcNAc6S,0.182
same,glycan array binding signal (z-score),Gal6S(b1-3)GlcNAc,1.2
same,glycan array binding signal (z-score),GalNAc(b1-3)GalNAc,-0.663
